From PubChem BioAssay (Tox21) come the findings set out here.

“And” between values parts separate entries of the source, which are not always exact repeats. Equal entries are not always repeated. Records with an inconclusive call do not appear. Where a call stands in place of a potency, no number is given. The source holds several records for some structures; these can differ, active in one and inactive in another. The source made the active and inactive calls. Calls follow the shape of the dose curve; as a rule, active = well fitted inhibition curve with a large enough effect in the repeat runs; inconclusive = weak or mixed curves; inactive = no such curve, though single readings can be large or run the other way.
Potency is read from the fitted curve at half-maximal effect.

Sequence of Cytochrome P450 2D6 (Homo sapiens) (P10635 whole entry, looked up): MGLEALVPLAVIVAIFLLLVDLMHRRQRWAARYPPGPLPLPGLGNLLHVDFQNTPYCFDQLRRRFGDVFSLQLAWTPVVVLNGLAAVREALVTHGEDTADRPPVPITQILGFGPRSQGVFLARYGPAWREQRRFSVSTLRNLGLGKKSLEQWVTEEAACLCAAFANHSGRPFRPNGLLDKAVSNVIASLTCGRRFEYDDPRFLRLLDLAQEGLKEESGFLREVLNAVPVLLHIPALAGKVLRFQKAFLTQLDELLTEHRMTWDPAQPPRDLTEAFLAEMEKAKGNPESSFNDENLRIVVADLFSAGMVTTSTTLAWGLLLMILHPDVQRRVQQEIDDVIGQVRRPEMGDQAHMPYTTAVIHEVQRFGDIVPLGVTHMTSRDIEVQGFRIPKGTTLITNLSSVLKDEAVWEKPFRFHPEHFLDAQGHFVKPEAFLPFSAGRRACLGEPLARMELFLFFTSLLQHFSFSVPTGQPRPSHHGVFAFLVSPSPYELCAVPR

The target of this test is Cytochrome P450 2D6 (Homo sapiens) (UniProt P10635). The test is described as follows: Cytochrome P450 Family 2 Subfamily D Member 6 (CYP2D6) small molecule antagonists: luciferase reporter qHTS assay (AID 1671196). Also: nearly all actives have a fitted effect of over 50% in size. The settings on record: P450-Glo CYP2D6 enzyme assay, luciferin luminescence, 1 h; series mostly up to 115 µM; activity change, negative = inhibition: at the top concentration. The text has this:
U.S. Tox21 Program National Center for Advancing Translational Sciences [NCATS] U.S. Environmental Protection Agency [EPA] National Institutes of Environmental Health Sciences [NIEHS] National Toxicology Program [NTP] U.S. Food and Drug Administration [FDA] Tox21 Assay Overview: Cytochrome P450 (CYP) enzymes are membrane-bound hemeproteins that play a key role in metabolism of drugs and xenobiotics. Evaluation of the effect of chemicals on CYP isozymes is useful to minimize the adverse drug reactions and toxicities in drug development process. Tox21 chemicals were tested for their effect on CYP enzyme activities by using P450-Glo (TM) screening systems (Promega Corporation, Madison, WI). These systems provide a luminescent method containing proluciferin substrates and are converted to luciferin products by CYP isozymes. The luciferin products formed are detected with a luciferin detection reagent, and the amount of light produced is proportional to CYP activity. P450-Glo (TM) CYP2D6 screening system (Catalog. No. V9890) was used to detect the compounds that interfere in CYP2D6 activity.
Tox21 Assay Protocol Summary: Two ul of enzyme-substrate mix was dispensed into medium binding white/solid 1536-well plates (Greiner Bio-One North America Inc., Monroe, NC) using a BioRaptr Flying Reagent Dispenser (FRD, Beckman Coulter, Brea, CA). […] The assay plates were incubated at room temperature for 10 min. Then 2 ul of NADPH regeneration solution was added to each well of the assay plates using an FRD and incubated at room temperature for 1 h. The reaction was stopped by adding 4 ul of detection reagent using an FRD and after 20 min incubation at room temperature the luminescence signal was measured using a ViewLux plate reader (Perkin Elmer, Shelton, CT). Data were expressed as relative luminescence units.
As to `CC(=O)O[C@]1(C(C)=O)CC[C@H]2[C@@H]3C=C(Cl)C4=CC(=O)CC[C@]4(C)[C@H]3CC[C@@]21C`, the “activity change, negative = inhibition” value was -13.7% [at 53 µM] (inactive).

Regarding `Nc1ccc(N)c(Cl)c1`, the Potency was 12.6 µM (active) and 22.4 µM (active).

For `C=C[C@@]1(C)CC(=O)[C@]2(O)[C@@]3(C)[C@@H](O)CCC(C)(C)[C@@H]3[C@H](O)[C@H](OC(C)=O)[C@@]2(C)O1`, the Potency is 63.3 µM (active) and inactive.

On to `CCCCCCCCCCCCO`, for which the Potency result is “inactive”.

In the case of `C=C1C[C@H]2[C@@H]3C=C(C)C4=CC(=O)CC[C@]4(C)[C@H]3CC[C@]2(C)[C@@]1(OC(C)=O)C(C)=O`, the Potency entry is “inactive”.

Consider `Cc1ccc(S(=O)(=O)O)cc1C`, for which the Potency entry was “inactive”.

For the compound `NCCN`, the Potency is 31.7 µM (active).

In the case of `O=Cc1ccccc1C=O`, the Potency result is “inactive”.

As to `NC[C@H](O)c1ccc(O)c(O)c1`, the “activity change, negative = inhibition” value was -16.7% [at 53 µM] (inactive).

Turning to `C[N+](C)(C)CCO`, the Potency result is “inactive”.

Take `Nc1ccc(O)c(N)c1`: the Potency is 35.3 µM (active) and 31.7 µM (active).

In the case of `Oc1ccc(C(c2ccc(O)cc2)C(Cl)(Cl)Cl)cc1`, the Potency result is “inactive”.

As for `CC(C)=CCO`, the “activity change, negative = inhibition” value was -1.32% (inactive).

Turning to `Cc1ccc(C)c(O)c1`, the Potency entry was “inactive”.

For the compound `C=CN1CCCC1=O`, the Potency result was “inactive”.

`CN(Cc1cnc2nc(N)nc(N)c2n1)c1ccc(C(=O)N[C@@H](CCC(=O)O)C(=O)O)cc1`: the Potency entry is “inactive”.

Take `[O-]/[N+](=N\O)c1ccccc1`: the “activity change, negative = inhibition” value is -23.5% (inactive).

As for `CCCCCCCCCCC(CO)CCCCCCCC` (stereo not given), the Potency result was “inactive”.

`O=C(O)c1cc(=O)[nH]c(=O)[nH]1`: the Potency was 6.34 µM (active).

Regarding `CCCCCC=O`, the Potency entry is “inactive”.

In the case of `Cc1ccc(S(=O)(=O)NCl)cc1`, the Potency entry is “inactive”.

On to `Cc1ccc2c(c1)C(=O)OC2=O`, for which the Potency entry was “inactive and 6.33 µM (active)”.

On to `C[C@]12CC[C@@H]3c4ccc(O)cc4CC[C@H]3[C@@H]1CC[C@H]2O`, for which the Potency result was “inactive”.

`O=[Se](O)O`: the Potency entry was “inactive”.

On to `CCCCCCCC/C=C\CCCCCCCC(=O)O`, for which the Potency entry is “inactive”.

In the case of `c1ccc2c(c1)ccc1ncccc12`, the Potency was 7.91 µM (active).

Turning to `CC[C@]12CCCN3CCc4c(n(c5ccccc45)[C@@](O)(C(=O)OC)C1)[C@@H]32`, the Potency was 10 µM (active) and 8.71 µM (active).

`CCCCCCCCCCCCCO`: the Potency result was “inactive”.

As to `CCCOCCO`, the Potency result was “inactive”.

As for `NCCOCCO`, the Potency result is “inactive”.

For the compound `CCC(=O)O[C@H]1[C@H](O[C@@H]2[C@@H](C)[C@H](O[C@H]3C[C@@](C)(OC)[C@@H](O)[C@H](C)O3)[C@@H](C)C(=O)O[C@H](CC)[C@@](C)(O)[C@H](O)[C@@H](C)C(=O)[C@H](C)C[C@@]2(C)O)O[C@H](C)C[C@@H]1N(C)C`, the “activity change, negative = inhibition” value is -2.44% [at 53 µM] (inactive).

As to `CN(C)/N=N/c1nc[nH]c1C(N)=O`, the “activity change, negative = inhibition” value was -0.318% (inactive).

Turning to `CC(C)(C)c1cccc(C(C)(C)C)c1O`, the Potency is 39 µM (active) and inactive.

On to `c1ccc2ncccc2c1`, for which the Potency entry is “inactive”.

As to `OC[C@@H](O)[C@@H](O[C@@H]1O[C@H](CO)[C@H](O)[C@H](O)[C@H]1O)[C@H](O)[C@@H](O)CO`, the Potency entry was “inactive”.

For `C[C@]12CC[C@@H]3c4ccc(O)cc4CC[C@H]3[C@@H]1CC[C@@H]2O`, the Potency is 8.92 µM (active) and inactive.

Consider `COC(=O)CC(=O)OC`, for which the Potency entry is “inactive”.

`CC(=O)[C@@]1(O)CC[C@H]2[C@@H]3C[C@H](C)C4=CC(=O)C=C[C@]4(C)[C@@]3(F)[C@@H](O)C[C@@]21C`: the “activity change, negative = inhibition” value was -10.7% [at 53 µM] (inactive).

Consider `CC(=O)Nc1ccc2c(c1)Cc1cc(NC(C)=O)ccc1-2`, for which the Potency result was “inactive”.

With `c1ccc2cc3ccccc3cc2c1`, the Potency entry was “inactive”.
